These results are taken from PubChem BioAssay (EPA / NIEHS).

Molecules are shown by their SMILES. Records with an inconclusive call do not appear. The source made the active and inactive calls. How the source made its calls, unless noted: active means hit-call score of the fitted dose curve at least 0.9, where 1 is the maximum; inconclusive means response in the unintended direction; inactive means score below 0.9.

Experiment [1] in a line: NVS_IC_rCaBTZCHL: NovaScreen (NVS) Ion Channel Assay for Calcium Channel, Type L, Benzothiazepine Site (CaBTZCHL) (AID 2283337). An outline of the steps: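 Rat cortical membrane preparation, cell-free. Radioligand displaced by test chemical; 1.5 h incubation; filtration, scintillation count. DMSO = negative control/baseline. Primary: duplicate, 25 uM; secondary: concentration series.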

The test system of experiment [2] is guinea pig Histamine Receptor (H2), gene 100729734. In words: NVS_GPCR_gH2: NovaScreen (NVS) G Protein-Coupled Receptor Assay for guinea pig Histamine Receptor (H2) (AID 2283342). An outline of the steps:
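Guinea pig striatal membrane preparation with specific radioligand; bound counts measured by filtration and scintillation 1 h post-dosing, DMSO as baseline. Chemicals passing a 25 uM duplicate screen were titrated to a 50 uM maximum.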

Experiment [3] deals with Estrogen receptor beta (Homo sapiens) (UniProt Q92731). In words: OT_ER_ERbERb_0480: Odyssey Thera (OT) 8-hour HEK293T Protein-Complementation Assay for Estrogen Receptor-beta/-beta Homodimer (AID 2283357).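 Further: active means signal gain over DMSO baseline.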 An outline of the steps:
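Fluorescence gain from complemented reporter fragments on ER-beta LBD homodimer in HEK293T was quantified against DMSO controls after 8 h treatment, fixation in 4% formaldehyde and Draq5 staining.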

Experiment [4] concerns the target rat Peripheral-type Benzodiazepine Receptor (PBR), Tspo (gene 24230) (UniProt P16257). In words: NVS_MP_rPBR: NovaScreen (NVS) Membrane Protein Assay for rat Peripheral-type Benzodiazepine Receptor (PBR) (AID 2283335). An outline of the steps: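 Single-concentration duplicate screening at 25 uM preceded concentration-series retesting of actives. Binding of a specific radioligand to rat kidney membrane PBR was read by filtration radiodetection after 1 h, with plate-wise positive and negative controls.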

Experiment [5] has as its target Small conductance calcium-activated potassium channel protein 1 (Rattus norvegicus) (UniProt P70606). In words: NVS_IC_rKCaCh: NovaScreen (NVS) Ion Channel Assay for rat Potassium Channel, Ca2+ Act., VI (KCaCh) (AID 2283336). An outline of the steps:
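Filter-based scintillation counting of radioligand bound to rat forebrain membrane preparations, measured 1 h after compound addition. Primary screen used 25 uM in duplicate, with concentration-response follow-up; signal decrease relative to DMSO marks activity.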

The target in experiment [6] is bovine Gamma-Aminobutyric Acid Type A Receptor Agonist (GABAR Agonist), GABRA1 (gene 780973) (UniProt P08219). In words: NVS_LGIC_bGABAR_Agonist: NovaScreen (NVS) Ligand-Gated Ion Channel Assay for bovine Gamma-Aminobutyric Acid Type A Receptor Agonist (GABAR Agonist) (AID 2283338). An outline of the steps: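 Radioligand binding to bovine cerebellar membranes in agonist format, read by filter-based scintillation counting after 1 h. Primary screen in duplicate at 25 uM, with actives followed in concentration series. Gain of signal versus DMSO.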

In experiment [7] the target is rat Glycine Receptor, Strychnine-sensitive (GlyRStrySens), Glra1 (gene 25674) (UniProt P07727). In words: NVS_LGIC_rGlyRStrySens: NovaScreen (NVS) Ligand-Gated Ion Channel Assay for rat Glycine Receptor, Strychnine-sensitive (GlyRStrySens) (AID 2283341). An outline of the steps: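 Radioligand displacement on rat spinal cord membranes, 1 hr, filter scintillation read-out. Single-concentration duplicate screen at 25 uM; chemicals meeting threshold (e.g., 30% inhibition) rerun in concentration-response up to 50 uM. Loss of binding fitted versus DMSO.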

Experiment [8] addresses human Constitutive Androstane Receptor (CAR), NR1I3 (gene 9970) (UniProt Q14994). In words: NVS_NR_hCAR_Antagonist: NovaScreen (NVS) Nuclear Receptor Binding Assay for human Constitutive Androstane Receptor Antagonism (CAR) (AID 2283344). An outline of the steps:
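Single 25 uM duplicate primary screen, with concentration-series follow-up on actives. Cell-free binding format run in antagonist mode, TR-FRET signal taken 1 h post-dose; activity is signal loss relative to DMSO.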

The target in experiment [9] is bovine Estrogen Receptor (ER), ESR1 (gene 407238) (UniProt P49884). In words: NVS_NR_bER: NovaScreen (NVS) Nuclear Receptor Binding Assay for bovine Estrogen Receptor (ER) (AID 2283345).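 Further: actives lower the bound radioligand count which means they displace the ER ligand.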 An outline of the steps:
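Cell-free radioligand binding with receptor from bovine uterine membranes, read by scintillation counting 18 h after dosing. Loss of specific binding was scored against DMSO; primary screen at 25 uM in duplicate, actives then run as concentration series.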

For experiment [10], the target named is Estrogen receptor (Homo sapiens) (UniProt P03372). In words: NVS_NR_hER: NovaScreen (NVS) Nuclear Receptor Binding Assay for human Estrogen Receptor (ER) (AID 2283348). An outline of the steps:
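Radiodetection of ligand displacement in a lysate-based, cell-free format using MCF7 extracts, read at 18 hours. Duplicate 25 uM primary testing, then concentration series for actives.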

The target of experiment [11] is Bile acid receptor (Homo sapiens) (UniProt Q96RI1). In words: NVS_NR_hFXR_Antagonist: NovaScreen (NVS) Nuclear Receptor Binding Assay for human Farnesoid X Receptor Antagonism (FXR) (AID 2283350). An outline of the steps:
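Antagonist-format time-resolved FRET binding assay with extracted human receptor protein, read 1 hour after compound addition. Compounds first screened at 25 uM in duplicate, then actives tested in concentration series, with loss of signal relative to DMSO.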

In experiment [12] the target is Estrogen receptor (Homo sapiens) + Estrogen receptor beta (Homo sapiens) (UniProt P03372+Q92731). In words: OT_ER_ERaERb_1440: Odyssey Thera (OT) 24-hour HEK293T Protein-Complementation Assay for Estrogen Receptor-alpha/-beta Homodimer (AID 2283356).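 Further: heteromer of ER alpha and ER beta binding domains; hits raise reporter fluorescence and both agonists and antagonists give an increase.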 An outline of the steps: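 24 h exposure; HEK293T PCA cells with ERα/ERβ LBD fragments; signal rise in nuclear or whole-cell fluorescence over vehicle.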

Experiment [13] addresses Glutamate receptor ionotropic, kainate 1 (Rattus norvegicus) (UniProt P22756). In words: NVS_IC_rKAR: NovaScreen (NVS) Ion Channel Assay for rat Kainic Acid Receptors (KAR) (AID 2283334; active means hit-call score of the fitted dose curve at least 0.9, where 1 is the maximum; inactive means score below 0.9). An outline of the steps:
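Rat forebrain membrane preparation incubated 1 h with radioligand and test chemical; bound signal read by filtration and scintillation. Single-concentration screen at 25 uM, then concentration series to 50 uM maximum.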

The target of experiment [14] is Androgen Receptor/SRC-1 Co-activator, AR (gene 367) (UniProt P10275). In words: OT_AR_ARSRC1_0960: Odyssey Thera (OT) 16-hour HEK293T Protein-Complementation Assay for Androgen Receptor/SRC-1 Co-activator (AID 2283353).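 Further: actives raise the signal above DMSO so potency reflects increased AR and SRC-1 complex.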 An outline of the steps:
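Readout: 488 nm nuclear-to-cytoplasmic fluorescence ratio from imaging of at least 400 cells per image, 16 h post-dose. Reporter is Venus YFP complementation between AR and SRC-1 fusions, stably expressed in HEK293T; activity scored upward relative to DMSO.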

For experiment [15] the target is unchanged. In words: OT_AR_ARSRC1_0480: Odyssey Thera (OT) 8-hour HEK293T Protein-Complementation Assay for Androgen Receptor/SRC-1 Co-activator (AID 2283354).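 Further: hits raise the complementation signal above DMSO so AC50 marks enhancers.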 An outline of the steps: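 After 8 h dosing, stably expressing HEK293T cells with split-Venus AR/SRC-1 fusions were imaged (488, 635nm). The 488nm N/C ratio per image gave the endpoint, analysed in the positive direction against DMSO.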

The target in experiment [16] is Estrogen receptor (Homo sapiens) (UniProt P03372). In words: OT_ER_ERaERa_0480: Odyssey Thera (OT) 8-hour HEK293T Protein-Complementation Assay for Estrogen Receptor-alpha/-alpha Homodimer (AID 2283351).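 Further: rise in fluorescence from reassembled reporter fragments on ERα LBD homodimer in nucleus or whole cell.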 An outline of the steps:
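Read-out: fluorescence intensity rise relative to DMSO, nuclear for agonists, nuclear plus cytoplasmic for antagonists. Construct is the ERα LBD (aa 310-547) homodimer fragment-complementation pair, stably expressed in HEK293T; exposure 8 h.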

Experiment [17] addresses chimpanzee Androgen Receptor (AR), AR (gene 747460) (UniProt O97775). In words: NVS_NR_cAR: NovaScreen (NVS) Nuclear Receptor Binding Assay for chimpanzee Androgen Receptor (AR) (AID 2283346).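 Further: radioligand displacement from AR measured by scintillation counting in a cell-free assay.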 An outline of the steps:
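Cell-free radioligand displacement using receptor protein extracted from Sf9/Sf21 cells; bound radioligand measured by scintillation counting 72 hours after chemical dosing. Loss of signal versus DMSO baseline indicates binding; primary screen single-concentration in duplicate at 25 uM, actives followed in concentration series.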

Experiment [18] concerns the target rat Glutamate, MK-801 Agonist Site (GluNMDA_MK801), Grin1 (gene 24408) (UniProt P35439). In words: NVS_LGIC_rGluNMDA_MK801_Agonist: NovaScreen (NVS) Ligand-Gated Ion Channel Assay for rat Glutamate, MK-801 Agonist Site (GluNMDA_MK801) (AID 2283340). An outline of the steps: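 Rat forebrain membrane preparation; MK-801-site radioligand binding read by filtration and scintillation after 1.5 h. Single-point 25 uM duplicate screen, followed by singleton concentration series to 50 uM max; DMSO baseline.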

For another experiment, the system named is NCBI gene 100848466. In words: NVS_NR_bPR: NovaScreen (NVS) Nuclear Receptor Binding Assay for bovine Progextron Receptor (PR) (AID 2283343).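 Further: actives lower bound radioligand signal below DMSO meaning displacement of the label.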 An outline of the steps: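 Steps: bovine uterine membranes were dosed with chemical alongside radioligand, incubated 18 hours, then radiodetected by scintillation counting. Initial testing used 25 uM in duplicate; confirmed actives were rerun as concentration series.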

The target in experiment [19] is rat Mineralocorticoid Receptor (MR), Nr3c2 (gene 25672) (UniProt P22199). In words: NVS_NR_rMR: NovaScreen (NVS) Nuclear Receptor Binding Assay for rat Mineralocorticoid Receptor (MR) (AID 2283355). An outline of the steps:
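Single-concentration duplicate screen (25 uM) of radioligand binding in adrenalectomized rat brain supernatant; scintillation detection 24 h after dosing. Positive and negative controls ran on each plate, and confirmed actives went to concentration-response.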

chimpanzee Androgen Receptor (AR), AR (gene 747460), sequence (O97775 whole entry, looked up): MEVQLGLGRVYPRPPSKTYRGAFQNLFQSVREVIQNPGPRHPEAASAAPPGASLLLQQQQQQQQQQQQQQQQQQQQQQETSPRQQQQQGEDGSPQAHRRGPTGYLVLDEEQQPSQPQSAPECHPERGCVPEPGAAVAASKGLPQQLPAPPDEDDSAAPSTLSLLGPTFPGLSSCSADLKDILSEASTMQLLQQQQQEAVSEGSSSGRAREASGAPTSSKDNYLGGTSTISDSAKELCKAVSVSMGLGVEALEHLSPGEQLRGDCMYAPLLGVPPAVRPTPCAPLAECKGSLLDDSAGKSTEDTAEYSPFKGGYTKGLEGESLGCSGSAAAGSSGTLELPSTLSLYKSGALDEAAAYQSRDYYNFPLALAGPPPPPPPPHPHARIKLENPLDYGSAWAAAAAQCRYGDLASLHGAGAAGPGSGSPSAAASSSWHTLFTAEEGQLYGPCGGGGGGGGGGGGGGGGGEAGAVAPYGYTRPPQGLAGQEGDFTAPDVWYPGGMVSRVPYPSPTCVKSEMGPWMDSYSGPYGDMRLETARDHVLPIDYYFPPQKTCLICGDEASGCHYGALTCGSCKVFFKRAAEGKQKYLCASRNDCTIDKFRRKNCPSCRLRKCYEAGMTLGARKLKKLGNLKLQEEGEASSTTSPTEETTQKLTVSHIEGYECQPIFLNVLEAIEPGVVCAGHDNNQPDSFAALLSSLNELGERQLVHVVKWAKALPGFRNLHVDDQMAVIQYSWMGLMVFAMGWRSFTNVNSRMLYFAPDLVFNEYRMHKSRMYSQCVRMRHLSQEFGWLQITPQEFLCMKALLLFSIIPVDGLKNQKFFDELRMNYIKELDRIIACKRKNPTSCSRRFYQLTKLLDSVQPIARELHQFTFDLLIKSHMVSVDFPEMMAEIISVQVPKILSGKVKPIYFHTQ
Androgen Receptor/SRC-1 Co-activator, AR (gene 367), sequence (P10275 whole entry, looked up, the tested form may be a part): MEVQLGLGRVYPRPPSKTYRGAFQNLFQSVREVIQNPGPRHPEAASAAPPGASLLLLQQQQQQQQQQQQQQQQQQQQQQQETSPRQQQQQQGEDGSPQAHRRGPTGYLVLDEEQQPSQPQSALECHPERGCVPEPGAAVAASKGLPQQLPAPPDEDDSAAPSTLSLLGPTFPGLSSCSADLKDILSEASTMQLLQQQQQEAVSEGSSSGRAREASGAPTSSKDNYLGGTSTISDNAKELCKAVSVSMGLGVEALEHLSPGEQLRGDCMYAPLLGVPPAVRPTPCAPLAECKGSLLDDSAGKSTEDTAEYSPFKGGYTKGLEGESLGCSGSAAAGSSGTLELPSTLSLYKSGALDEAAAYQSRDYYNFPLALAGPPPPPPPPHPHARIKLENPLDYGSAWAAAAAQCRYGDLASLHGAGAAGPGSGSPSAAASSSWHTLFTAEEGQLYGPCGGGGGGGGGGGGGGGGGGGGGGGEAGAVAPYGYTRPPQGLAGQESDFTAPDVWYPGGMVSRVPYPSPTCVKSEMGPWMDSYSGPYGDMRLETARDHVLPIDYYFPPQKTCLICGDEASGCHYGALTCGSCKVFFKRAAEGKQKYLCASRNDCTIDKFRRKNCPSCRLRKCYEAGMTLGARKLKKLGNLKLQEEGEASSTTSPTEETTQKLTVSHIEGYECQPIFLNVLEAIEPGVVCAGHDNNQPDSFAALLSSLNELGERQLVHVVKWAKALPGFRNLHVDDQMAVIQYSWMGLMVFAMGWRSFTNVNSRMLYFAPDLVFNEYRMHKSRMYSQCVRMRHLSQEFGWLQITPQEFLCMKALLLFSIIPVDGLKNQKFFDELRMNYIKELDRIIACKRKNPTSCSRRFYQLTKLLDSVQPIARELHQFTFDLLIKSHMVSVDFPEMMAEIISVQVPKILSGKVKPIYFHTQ
Estrogen receptor beta (Homo sapiens), sequence (Q92731 whole entry, looked up, the tested form may be a part): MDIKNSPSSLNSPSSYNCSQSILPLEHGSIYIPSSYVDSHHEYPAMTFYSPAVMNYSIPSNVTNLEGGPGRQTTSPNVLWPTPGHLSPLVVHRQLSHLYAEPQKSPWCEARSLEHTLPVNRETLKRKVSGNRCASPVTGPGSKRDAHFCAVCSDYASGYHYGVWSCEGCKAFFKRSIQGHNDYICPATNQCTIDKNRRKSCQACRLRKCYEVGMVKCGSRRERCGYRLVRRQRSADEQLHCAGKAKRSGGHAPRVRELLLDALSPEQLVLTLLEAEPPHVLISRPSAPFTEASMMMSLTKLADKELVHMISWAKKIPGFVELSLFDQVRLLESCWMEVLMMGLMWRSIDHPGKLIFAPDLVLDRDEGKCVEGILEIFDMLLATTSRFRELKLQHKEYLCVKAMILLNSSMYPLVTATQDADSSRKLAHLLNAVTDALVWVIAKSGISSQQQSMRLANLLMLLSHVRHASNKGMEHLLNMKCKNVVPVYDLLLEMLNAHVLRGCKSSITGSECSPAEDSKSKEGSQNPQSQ
Estrogen receptor (Homo sapiens), sequence (P03372 whole entry, looked up, the tested form may be a part): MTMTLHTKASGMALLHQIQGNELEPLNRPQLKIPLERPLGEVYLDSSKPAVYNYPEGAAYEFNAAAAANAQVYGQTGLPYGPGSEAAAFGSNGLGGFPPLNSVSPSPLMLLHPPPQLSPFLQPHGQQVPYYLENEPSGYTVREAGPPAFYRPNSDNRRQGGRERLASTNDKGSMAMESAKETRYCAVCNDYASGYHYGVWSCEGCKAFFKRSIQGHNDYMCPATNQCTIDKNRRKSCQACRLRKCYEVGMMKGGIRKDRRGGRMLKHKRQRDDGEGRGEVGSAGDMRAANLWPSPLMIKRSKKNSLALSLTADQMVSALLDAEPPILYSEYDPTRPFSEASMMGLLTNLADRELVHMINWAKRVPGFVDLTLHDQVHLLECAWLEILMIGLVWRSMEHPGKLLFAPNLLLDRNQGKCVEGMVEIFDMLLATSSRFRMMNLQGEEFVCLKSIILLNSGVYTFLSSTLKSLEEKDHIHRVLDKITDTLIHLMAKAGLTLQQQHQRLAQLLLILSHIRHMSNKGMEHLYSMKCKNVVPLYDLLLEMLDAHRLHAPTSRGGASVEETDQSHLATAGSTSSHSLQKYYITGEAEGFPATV
Estrogen receptor (Homo sapiens) + Estrogen receptor beta (Homo sapiens), sequence (P03372 whole entry, looked up, the tested form may be a part): as above
Estrogen receptor (Homo sapiens) + Estrogen receptor beta (Homo sapiens), sequence (Q92731 whole entry, looked up, the tested form may be a part): as the sequence (Q92731 whole entry, looked up, the tested form may be a part) above
rat Peripheral-type Benzodiazepine Receptor (PBR), Tspo (gene 24230), sequence (P16257 whole entry, looked up): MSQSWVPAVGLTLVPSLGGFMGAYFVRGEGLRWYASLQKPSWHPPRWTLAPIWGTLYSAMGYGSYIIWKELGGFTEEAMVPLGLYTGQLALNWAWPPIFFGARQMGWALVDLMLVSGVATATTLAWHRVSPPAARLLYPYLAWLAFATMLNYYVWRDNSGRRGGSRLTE
bovine Gamma-Aminobutyric Acid Type A Receptor Agonist (GABAR Agonist), GABRA1 (gene 780973), sequence (P08219 whole entry, looked up): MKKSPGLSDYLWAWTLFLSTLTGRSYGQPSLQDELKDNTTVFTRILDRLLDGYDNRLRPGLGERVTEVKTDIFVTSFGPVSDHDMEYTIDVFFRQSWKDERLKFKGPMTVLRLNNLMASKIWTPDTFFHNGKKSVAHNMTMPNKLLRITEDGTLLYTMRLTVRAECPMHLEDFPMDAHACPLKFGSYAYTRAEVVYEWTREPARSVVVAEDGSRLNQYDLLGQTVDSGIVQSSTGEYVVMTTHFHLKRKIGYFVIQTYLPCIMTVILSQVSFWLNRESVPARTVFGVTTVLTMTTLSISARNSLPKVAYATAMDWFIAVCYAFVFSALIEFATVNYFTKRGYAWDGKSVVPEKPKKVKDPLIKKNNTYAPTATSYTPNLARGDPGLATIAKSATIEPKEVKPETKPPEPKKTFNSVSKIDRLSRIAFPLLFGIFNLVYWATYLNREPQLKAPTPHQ

Turning to `CCN(C(=O)c1cc(C)cc(OC[C@H](C)Nc2ccncc2)c1)C(C)C`, the AC50 in experiment [1] is 6.56 µM (active); in experiment [2], 16.9 µM (active). Further, the outcome in experiment [3] was inactive.
In the case of `COc1cccc(-c2ccc(/C=C\CN3CCCCCC3)cc2Cl)c1`, the AC50 in experiment [4] is 8.04 µM (active); in experiment [1], 0.665 µM (active); in [6], 10.5 µM (active); in [2], 12.3 µM (active); in experiment [12], 10.7 µM (active). Also, the result in experiment [5], in experiment [7], in [8], in [9], in experiment [10] and in experiment [11] was inactive. Besides, the call in experiment [3] was inactive.
With `On1ccccc1=S`, the result in experiment [13] and in [3] was inactive.
Consider `CCCN(C1CCN(C(=O)C2CCNCC2)CC1)[C@@H]1CCc2ccc(OC)cc2C1`, for which the outcome in [1], in experiment [14], in experiment [15] and in experiment [3] was inactive. Also, the AC50 in [2] was 16.9 µM (active).
`CCn1nc(Cc2ccccc2)cc1C1CCN(C[C@H]2C[C@H](N(C)[C@@H](C(=O)O)C(C)C)C[C@@H]2c2cccc(F)c2)CC1`: the outcome in [4], in experiment [16], in experiment [12] and in experiment [3] was inactive. Moreover, the results for the AC50 in experiment [1] and in [2] were 16.2 µM (active) and 11.4 µM (active), respectively.
Regarding `CCOc1cccc(-n2cc(C(=O)N3CCN(c4cc(C(=O)O)c5ccccc5c4)CC3)nc2-c2ccc(C)cc2)c1`, the AC50 is 9.73 µM (active) in [4], 20.4 µM (active) in experiment [17] and 23.9 µM (active) in [14]. Besides, the result in [2], in experiment [15] and in experiment [3] was inactive.
Regarding `CCc1cc(SCc2sc(-c3ccc(C(F)(F)F)cc3)nc2CN2CCN(c3ccc(OC)cc3)CC2)ccc1OCC(=O)O`, the AC50 in experiment [4] was 1.81 µM (active); in [2], 17.7 µM (active); in the experiment with NCBI gene 100848466, 40.3 µM (active); in experiment [17], 29 µM (active). Moreover, the molecule was classed as inactive in experiment [18].
Take `O=C(OC[C@H]1O[C@@H](OC(=O)c2cc(O)c(O)c(OC(=O)c3cc(O)c(O)c(O)c3)c2)[C@H](OC(=O)c2cc(O)c(O)c(OC(=O)c3cc(O)c(O)c(O)c3)c2)[C@@H](OC(=O)c2cc(O)c(O)c(OC(=O)c3cc(O)c(O)c(O)c3)c2)[C@@H]1OC(=O)c1cc(O)c(O)c(OC(=O)c2cc(O)c(O)c(O)c2)c1)c1cc(O)c(O)c(OC(=O)c2cc(O)c(O)c(O)c2)c1`: the results for the concentration at half-maximal activity (AC50) in experiment [4] and in experiment [17] were 0.715 µM (active) and 0.472 µM (active), respectively.
On to `Nc1cccc(N)c1`, for which the AC50 in [6] is 6.48 µM (active).
Turning to `CC[C@H]1CC[C@H](NCc2cc3c(cc2OC)[C@H]2C[C@H]2C(=O)N3C)[C@H](c2ccccc2)N1`, the results for the AC50 in experiment [1] and in [2] were 3.79 µM (active) and 16 µM (active), respectively. Further, the outcome in experiment [10], in [16], in experiment [12] and in experiment [3] was inactive.
On to `O=P(OC(CCl)CCl)(OC(CCl)CCl)OC(CCl)CCl`, for which the AC50 is 2.36 µM (active) in [4], 8.22 µM (active) in the experiment on NCBI gene 100848466 and 13.3 µM (active) in [17]. For the same molecule, the call in experiment [10], in experiment [16], in experiment [19], in experiment [12] and in [3] was inactive.
As for `COC(=O)CC(=O)OC`, the call in [13], in [16] and in [12] was inactive.

As a reminder, the AC50 is the midpoint of the concentration-response curve, whichever way the signal moves.
